Measurements: the supplement of paper PMC11732987, “Enantioselective OTUD7B fragment discovery through chemoproteomics screening and high-throughput optimisation” (Communications Chemistry, 2025)

How the values were obtained:
Assay in all cases: log2 ratio of Biotin-Ahx-Ub-VS probe labelling (fragment/DMSO); higher = less target engagement (more negative = stronger competition), active = hit call of the paper (q ≤ 0.05, log2 ratio ≤ -1)
Details in all cases: compound concentration: 200 uM; treatment time: 3 h
[1] = target: USP34 (UniProt Q70CQ2)
USP34, sequence (Q70CQ2 whole entry, the tested form may be a part): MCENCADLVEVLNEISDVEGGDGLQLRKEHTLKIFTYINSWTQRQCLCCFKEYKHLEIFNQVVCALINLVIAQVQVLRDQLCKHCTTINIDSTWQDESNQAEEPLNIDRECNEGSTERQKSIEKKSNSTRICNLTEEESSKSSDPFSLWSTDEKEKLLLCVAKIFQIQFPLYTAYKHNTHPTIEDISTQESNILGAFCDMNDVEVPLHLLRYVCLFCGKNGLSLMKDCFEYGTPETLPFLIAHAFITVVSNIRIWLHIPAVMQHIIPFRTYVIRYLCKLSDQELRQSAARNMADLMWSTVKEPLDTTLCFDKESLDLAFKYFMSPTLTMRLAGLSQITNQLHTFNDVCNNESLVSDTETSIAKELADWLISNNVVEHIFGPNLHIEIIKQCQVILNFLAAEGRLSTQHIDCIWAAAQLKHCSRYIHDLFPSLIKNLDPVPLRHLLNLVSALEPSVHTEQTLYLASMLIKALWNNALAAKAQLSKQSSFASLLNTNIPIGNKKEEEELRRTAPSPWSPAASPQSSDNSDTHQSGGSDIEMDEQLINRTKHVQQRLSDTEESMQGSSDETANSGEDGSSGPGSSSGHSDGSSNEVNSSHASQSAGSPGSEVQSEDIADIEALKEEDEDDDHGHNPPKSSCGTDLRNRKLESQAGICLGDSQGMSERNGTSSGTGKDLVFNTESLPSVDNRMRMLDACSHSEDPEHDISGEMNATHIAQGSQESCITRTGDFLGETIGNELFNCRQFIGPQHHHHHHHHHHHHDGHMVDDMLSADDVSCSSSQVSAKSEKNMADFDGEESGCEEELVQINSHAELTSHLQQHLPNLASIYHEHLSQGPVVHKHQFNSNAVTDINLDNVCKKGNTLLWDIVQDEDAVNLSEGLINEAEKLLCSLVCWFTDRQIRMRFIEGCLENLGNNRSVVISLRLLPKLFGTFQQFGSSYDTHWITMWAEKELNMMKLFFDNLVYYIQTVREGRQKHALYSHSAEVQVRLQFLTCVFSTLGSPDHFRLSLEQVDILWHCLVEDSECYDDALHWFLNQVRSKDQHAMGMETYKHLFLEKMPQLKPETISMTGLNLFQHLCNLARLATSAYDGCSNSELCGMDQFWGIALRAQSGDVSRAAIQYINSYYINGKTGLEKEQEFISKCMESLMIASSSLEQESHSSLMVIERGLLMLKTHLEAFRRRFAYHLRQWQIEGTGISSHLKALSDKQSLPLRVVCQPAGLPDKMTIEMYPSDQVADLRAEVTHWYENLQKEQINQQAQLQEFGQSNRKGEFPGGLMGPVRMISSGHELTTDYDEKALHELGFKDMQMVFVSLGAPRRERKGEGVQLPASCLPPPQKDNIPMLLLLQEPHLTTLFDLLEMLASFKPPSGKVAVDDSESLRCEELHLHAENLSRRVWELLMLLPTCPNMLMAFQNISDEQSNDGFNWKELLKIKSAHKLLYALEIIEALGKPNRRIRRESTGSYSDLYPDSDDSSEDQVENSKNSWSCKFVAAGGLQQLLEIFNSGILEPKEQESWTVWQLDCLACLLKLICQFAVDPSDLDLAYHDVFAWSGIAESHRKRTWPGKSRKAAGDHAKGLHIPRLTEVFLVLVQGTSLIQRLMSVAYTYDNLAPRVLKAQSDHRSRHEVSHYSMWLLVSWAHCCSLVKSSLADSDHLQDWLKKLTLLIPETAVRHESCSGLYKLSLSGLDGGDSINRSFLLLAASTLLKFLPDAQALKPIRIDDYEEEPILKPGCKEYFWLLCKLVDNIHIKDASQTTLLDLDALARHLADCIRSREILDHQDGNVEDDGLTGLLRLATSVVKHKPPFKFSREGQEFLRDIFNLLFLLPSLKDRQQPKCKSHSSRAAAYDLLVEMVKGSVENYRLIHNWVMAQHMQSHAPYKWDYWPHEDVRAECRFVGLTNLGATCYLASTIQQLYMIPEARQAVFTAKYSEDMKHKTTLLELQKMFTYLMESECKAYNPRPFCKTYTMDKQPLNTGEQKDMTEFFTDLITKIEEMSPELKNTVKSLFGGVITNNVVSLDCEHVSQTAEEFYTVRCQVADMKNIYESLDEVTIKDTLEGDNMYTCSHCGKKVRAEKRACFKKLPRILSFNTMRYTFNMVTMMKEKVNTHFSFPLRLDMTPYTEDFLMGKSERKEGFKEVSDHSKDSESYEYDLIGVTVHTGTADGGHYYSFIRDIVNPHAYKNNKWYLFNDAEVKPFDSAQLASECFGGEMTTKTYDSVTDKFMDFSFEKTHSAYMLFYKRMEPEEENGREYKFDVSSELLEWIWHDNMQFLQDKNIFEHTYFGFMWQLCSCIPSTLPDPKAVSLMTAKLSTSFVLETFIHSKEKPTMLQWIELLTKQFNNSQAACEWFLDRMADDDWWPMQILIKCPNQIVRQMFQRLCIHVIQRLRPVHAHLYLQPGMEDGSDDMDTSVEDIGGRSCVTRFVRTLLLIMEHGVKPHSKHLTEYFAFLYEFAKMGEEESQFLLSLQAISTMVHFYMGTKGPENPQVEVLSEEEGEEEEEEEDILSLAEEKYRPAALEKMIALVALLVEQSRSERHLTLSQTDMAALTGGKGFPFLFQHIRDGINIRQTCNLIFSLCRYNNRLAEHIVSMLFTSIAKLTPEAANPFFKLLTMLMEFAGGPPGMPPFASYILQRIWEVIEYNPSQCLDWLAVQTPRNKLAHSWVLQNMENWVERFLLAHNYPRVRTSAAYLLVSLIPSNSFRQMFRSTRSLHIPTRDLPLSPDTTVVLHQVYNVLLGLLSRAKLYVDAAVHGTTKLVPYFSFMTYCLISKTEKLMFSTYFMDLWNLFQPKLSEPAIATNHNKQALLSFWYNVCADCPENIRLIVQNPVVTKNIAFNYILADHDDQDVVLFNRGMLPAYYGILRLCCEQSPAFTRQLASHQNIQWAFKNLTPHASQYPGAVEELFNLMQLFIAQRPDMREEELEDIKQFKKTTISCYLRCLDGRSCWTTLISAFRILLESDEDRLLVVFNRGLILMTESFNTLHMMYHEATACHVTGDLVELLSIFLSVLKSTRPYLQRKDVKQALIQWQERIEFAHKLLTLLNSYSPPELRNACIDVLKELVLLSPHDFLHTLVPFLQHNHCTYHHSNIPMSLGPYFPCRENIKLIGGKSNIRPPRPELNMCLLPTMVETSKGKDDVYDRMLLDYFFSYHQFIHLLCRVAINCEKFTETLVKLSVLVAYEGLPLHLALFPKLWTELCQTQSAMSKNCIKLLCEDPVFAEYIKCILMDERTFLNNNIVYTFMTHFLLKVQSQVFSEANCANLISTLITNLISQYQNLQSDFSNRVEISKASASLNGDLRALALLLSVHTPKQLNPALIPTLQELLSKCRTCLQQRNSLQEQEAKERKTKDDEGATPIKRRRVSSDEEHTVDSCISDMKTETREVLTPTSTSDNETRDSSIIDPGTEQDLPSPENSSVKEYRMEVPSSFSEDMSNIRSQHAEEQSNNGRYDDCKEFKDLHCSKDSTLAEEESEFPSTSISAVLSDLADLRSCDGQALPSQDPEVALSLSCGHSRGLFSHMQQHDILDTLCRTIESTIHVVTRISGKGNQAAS
Outline: (§1)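 HEK293T lysate in Tris/CHAPS/IGEPAL buffer with protease inhibitors (495 µg per sample) was given fragment at 200 µM or vehicle for 3 h, in triplicate. It then received Biotin-Ahx-Ub-VS at 0.5 µM final for 1 h. Labelled DUBs were NeutrAvidin-enriched, digested with LysC and trypsin, and run by diaPASEF LC-MS/MS. Values are average log2 fragment/vehicle ratios by unpaired t-test on global-median-normalised Spectronaut quantities of proteins with ≥2 unique peptides.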

[2] = target: T1, USP36 (UniProt Q9P275)
T1 sequence (whole entry): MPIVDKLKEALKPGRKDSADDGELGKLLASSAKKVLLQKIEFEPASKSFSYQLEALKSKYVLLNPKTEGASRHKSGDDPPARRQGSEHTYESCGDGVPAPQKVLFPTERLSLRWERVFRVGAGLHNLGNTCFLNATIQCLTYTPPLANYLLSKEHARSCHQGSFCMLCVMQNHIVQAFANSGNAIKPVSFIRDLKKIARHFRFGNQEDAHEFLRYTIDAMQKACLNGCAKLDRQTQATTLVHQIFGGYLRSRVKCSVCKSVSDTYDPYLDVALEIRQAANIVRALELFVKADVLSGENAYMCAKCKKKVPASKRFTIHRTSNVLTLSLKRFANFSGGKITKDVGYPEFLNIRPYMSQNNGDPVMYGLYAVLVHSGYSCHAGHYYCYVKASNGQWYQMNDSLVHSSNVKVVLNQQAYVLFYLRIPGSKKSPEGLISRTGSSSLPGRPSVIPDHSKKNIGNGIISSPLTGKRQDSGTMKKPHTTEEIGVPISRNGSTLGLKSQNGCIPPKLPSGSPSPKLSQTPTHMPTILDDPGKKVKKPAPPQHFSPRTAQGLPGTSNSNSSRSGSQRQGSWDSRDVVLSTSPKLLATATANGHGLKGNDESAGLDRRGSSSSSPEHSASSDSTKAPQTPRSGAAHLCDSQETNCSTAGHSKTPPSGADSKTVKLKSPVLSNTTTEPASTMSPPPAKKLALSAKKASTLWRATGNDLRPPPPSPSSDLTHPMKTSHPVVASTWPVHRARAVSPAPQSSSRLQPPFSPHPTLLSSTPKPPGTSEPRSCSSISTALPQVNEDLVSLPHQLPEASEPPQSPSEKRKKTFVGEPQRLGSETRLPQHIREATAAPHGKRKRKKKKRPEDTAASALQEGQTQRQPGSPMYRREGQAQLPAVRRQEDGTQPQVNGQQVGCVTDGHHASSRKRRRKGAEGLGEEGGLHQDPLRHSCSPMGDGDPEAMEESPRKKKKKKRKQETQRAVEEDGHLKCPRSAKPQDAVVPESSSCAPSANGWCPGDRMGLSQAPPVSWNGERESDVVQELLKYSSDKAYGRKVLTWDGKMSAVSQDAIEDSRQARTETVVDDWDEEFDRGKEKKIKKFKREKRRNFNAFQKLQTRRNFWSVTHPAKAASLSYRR
Outline: as §1

[3] = target: T2, USP38 (UniProt Q8NB14)
T2 sequence (whole entry): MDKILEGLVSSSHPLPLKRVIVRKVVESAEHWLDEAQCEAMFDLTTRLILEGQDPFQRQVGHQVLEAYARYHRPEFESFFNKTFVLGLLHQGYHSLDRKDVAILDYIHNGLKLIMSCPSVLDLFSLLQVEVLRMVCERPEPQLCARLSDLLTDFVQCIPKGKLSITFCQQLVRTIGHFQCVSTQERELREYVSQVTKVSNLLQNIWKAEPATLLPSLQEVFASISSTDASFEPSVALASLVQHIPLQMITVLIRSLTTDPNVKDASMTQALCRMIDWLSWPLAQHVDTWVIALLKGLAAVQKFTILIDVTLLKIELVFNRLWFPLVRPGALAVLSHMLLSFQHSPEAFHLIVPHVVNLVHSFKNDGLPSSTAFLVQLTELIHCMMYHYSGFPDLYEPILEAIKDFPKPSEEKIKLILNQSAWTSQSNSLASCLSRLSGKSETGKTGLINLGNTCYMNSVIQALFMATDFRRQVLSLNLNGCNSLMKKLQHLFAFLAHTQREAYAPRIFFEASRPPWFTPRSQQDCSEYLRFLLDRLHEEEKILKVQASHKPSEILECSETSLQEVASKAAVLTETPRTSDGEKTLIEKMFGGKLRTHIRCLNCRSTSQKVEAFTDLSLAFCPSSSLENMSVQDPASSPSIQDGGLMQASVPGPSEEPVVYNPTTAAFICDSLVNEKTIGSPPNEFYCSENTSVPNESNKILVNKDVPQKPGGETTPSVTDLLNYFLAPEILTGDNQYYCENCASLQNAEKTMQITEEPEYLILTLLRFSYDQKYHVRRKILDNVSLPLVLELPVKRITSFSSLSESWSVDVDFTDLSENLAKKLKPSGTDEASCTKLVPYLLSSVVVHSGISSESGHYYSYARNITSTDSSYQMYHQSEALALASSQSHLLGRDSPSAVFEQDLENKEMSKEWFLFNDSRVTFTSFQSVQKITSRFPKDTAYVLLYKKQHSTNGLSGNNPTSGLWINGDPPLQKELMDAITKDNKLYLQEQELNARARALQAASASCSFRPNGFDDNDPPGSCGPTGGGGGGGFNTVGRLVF
Outline: as §1

[4] = target: T3, USP39 (UniProt Q53GS9)
T3 sequence (whole entry): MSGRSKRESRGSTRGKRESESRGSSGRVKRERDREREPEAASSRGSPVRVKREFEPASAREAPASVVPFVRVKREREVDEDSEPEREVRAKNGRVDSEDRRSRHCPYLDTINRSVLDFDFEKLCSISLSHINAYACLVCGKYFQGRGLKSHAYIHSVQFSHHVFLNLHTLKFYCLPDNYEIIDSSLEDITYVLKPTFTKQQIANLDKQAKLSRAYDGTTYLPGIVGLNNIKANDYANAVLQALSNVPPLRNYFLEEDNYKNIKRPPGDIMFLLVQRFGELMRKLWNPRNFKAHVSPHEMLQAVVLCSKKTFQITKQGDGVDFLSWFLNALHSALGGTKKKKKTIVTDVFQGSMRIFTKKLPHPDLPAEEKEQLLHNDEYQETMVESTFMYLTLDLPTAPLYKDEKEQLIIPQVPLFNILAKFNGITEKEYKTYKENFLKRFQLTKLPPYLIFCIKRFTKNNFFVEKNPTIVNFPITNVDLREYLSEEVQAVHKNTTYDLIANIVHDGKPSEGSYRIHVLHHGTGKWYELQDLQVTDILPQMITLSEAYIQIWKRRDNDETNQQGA
Outline: as §1

[5] = target: T4, USP4 (UniProt Q13107)
T4 sequence (whole entry): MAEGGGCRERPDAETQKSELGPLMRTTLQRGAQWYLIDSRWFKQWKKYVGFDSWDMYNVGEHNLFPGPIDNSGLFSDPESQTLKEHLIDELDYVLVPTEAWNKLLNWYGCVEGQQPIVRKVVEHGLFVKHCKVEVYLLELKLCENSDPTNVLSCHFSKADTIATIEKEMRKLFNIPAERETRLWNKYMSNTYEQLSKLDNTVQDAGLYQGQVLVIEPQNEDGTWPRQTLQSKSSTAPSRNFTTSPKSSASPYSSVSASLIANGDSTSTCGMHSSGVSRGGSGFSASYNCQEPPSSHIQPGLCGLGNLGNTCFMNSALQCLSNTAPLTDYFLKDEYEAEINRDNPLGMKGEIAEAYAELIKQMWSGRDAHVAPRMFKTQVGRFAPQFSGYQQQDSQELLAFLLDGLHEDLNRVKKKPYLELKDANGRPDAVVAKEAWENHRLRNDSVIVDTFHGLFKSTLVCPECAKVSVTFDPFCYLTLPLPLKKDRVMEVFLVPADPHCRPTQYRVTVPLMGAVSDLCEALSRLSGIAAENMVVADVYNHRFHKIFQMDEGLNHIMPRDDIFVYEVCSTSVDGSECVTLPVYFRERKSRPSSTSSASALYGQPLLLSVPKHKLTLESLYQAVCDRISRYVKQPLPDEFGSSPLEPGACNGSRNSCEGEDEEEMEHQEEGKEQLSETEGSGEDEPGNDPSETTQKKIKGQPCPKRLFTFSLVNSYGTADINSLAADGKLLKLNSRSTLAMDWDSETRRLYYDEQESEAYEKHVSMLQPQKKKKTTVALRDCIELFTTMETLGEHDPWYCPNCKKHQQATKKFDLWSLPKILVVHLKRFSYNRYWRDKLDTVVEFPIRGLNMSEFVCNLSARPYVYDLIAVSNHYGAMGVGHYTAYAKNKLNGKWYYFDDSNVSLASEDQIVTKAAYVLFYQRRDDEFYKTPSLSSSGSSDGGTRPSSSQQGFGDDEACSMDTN
Outline: as §1

Measured: log2 ratio of Biotin-Ahx-Ub-VS probe labelling

O=C(CCl)N1CCN(c2nc3ccccc3o2)CC1
inactive: [1] -0.0431 | [2] -0.047 | [3] -0.41 | [4] -0.00936 | [5] -0.445
